# This is a sample that favours compounds with a hit; in the whole collection about 1.2% have one here.
# AMA1 RON2 block: disrupts binding of P. falciparum AMA1 to RON2 | Potency, µM (series often up to 58.2 µM), for the others: top-dose activity change, negative = inhibition, actives largely listed as inhibitors | 360,000 tested, 0.2% active | AlphaScreen AMA1-biotinylated RON2 peptide binding;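 also: potency is read from the fitted curve at half-maximal effect; 0% = vehicle wells and -100% = peptide control; nearly all actives have a fitted effect of over 45% in size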
#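 AMA1 (3D7) with his tag at 25 nM final met compounds first, then biotinylated RON2 peptide at 25 nM; detection used donor plus acceptor beads, 10 µg/mL apiece, read by AlphaScreen after 30 min at room temperature.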
# Tb PYK inh: blocks Trypanosoma brucei pyruvate kinase | Q57TT1 | 410,000 tested, 0.12% active | TbPYK enzyme, Kinase-Glo Plus ATP luminescence, 45 min | Potency, µM (titrated, usually from 76.8 µM), for the others: at the top dose activity, negative = inhibition, usual class: inhibitors; also: potency is read from the fitted curve at half-maximal effect; % is scaled to controls: 0 for no effect and ±100 for the full control effect; nearly all actives have a fitted effect of over 50% in size
#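 Screened from lowest to highest concentration, compounds were pinned into TbPYK/substrate mixtures, and ADP (130 uM final) was added. Plates sat at room temperature for 45 min prior to Kinase-Glo Plus detection by luminescence.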
# LmPK inh: blocks Leishmania mexicana pyruvate kinase activity; Potency, µM (highest dose often 57.5 µM), inactives show at the top dose activity change, negative = inhibition, most hits filed as inhibitors; purified LmPK, Kinase-Glo ATP luminescence, 1 h; Q27686; AID 1721; 290,000 tested, 0.37% active; also: potency is read from the fitted curve at half-maximal effect; % is scaled to controls: 0 for no effect and ±100 for the full control effect
#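 Purified LmPK (0.1 nM) with 0.5 mM PEP and 0.1 mM ADP in imidazole buffer pH 7.2 with MgCl2/KCl, 1 h at room temperature. ATP formed was read by luciferase luminescence and normalized to no-enzyme and uninhibited controls.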
# NS1 function inh: influenza NS1 inhibition; Potency, µM (titrated, usually from 46.1 µM), for the others: at the top dose activity, positive = more growth; 270,000 tested, 0.4% active; calls by dose curve; also: potency is read from the fitted curve at half-maximal effect; actives are rising curves; nearly all actives have a fitted effect of over 50% in size
#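 OD600 was taken as the measure of yeast growth restored by compound in an NS1-expressing S. cerevisiae strain. Cells had been washed out of glucose medium and diluted 1:100 into galactose -URA medium, pH 6.0.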
# Giardia FBPA inh: blocks Giardia fructose-bisphosphate aldolase activity. AID 2451. A8B2U2. 290,000 tested, 0.71% active. Potency, µM (series often up to 59.6 µM), for the others: at the top dose activity, negative = inhibition, usual class: inhibitors. purified Giardia FBPA; also: potency is read from the fitted curve at half-maximal effect; % is scaled to controls: 0 for no effect and ±100 for the full control effect; nearly all actives have a fitted effect of over 55% in size
# Target sequence (A8B2U2 whole entry, looked up): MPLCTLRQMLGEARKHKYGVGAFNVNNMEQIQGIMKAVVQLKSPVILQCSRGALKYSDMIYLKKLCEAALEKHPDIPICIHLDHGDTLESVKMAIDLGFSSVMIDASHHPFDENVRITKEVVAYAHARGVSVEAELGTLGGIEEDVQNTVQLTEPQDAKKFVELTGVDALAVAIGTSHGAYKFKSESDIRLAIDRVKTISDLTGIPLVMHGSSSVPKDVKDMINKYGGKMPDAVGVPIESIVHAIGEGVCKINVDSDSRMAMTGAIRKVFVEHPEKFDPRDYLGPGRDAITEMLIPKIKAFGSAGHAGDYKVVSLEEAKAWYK
#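 Giardia FBPA (40 nM reagent) was preincubated 10 min at RT with compound (up to 57.5 uM final), then substrate plus GAPDH/TPI/NAD/arsenate coupling system with diaphorase/resazurin was added; resorufin fluorescence (525/598 nm) was read after 20 min.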
# NS1 inh valid: validation of influenza NS1 protein function inhibitors; activity change, negative = inhibition, % at 32.9 µM; influenza NS1 function cell assay, 15-point titration; 1,400 tested, under 10 active; shares compounds with NS1 function inh; AID 492980; calls by dose curve; also: 0% is about no effect
# * hit, by the source's call; ? = inconclusive; · = not tested or not shown; [ ] = another dose, or the depositor's remark. Unless noted, calls follow the shape of the dose curve; as a rule, active = well fitted curve in the direction sought with a large enough effect; inconclusive = small, poorly fitted or top-dose-only effect, or another doubt; inactive = no such curve, though single readings can be large; an effect the other way counts as inactive or inconclusive.
SMILES,AMA1 RON2 block,Tb PYK inh,LmPK inh,NS1 function inh,Giardia FBPA inh,NS1 inh valid
COc1ccc(/C=C2/SC(c3ccc(C)cc3)=NC2=O)cc1OC,-1.9%,?,?,27.2%,?,·
CCOC(=O)c1cn(Cc2ccccc2)nn1,16.7%,-1.8%,0.9%,1.41µM*,0.8%,-7.0
COc1ccc(-c2ccc(C3C4C=CCC(C)C4C(=O)N3Cc3ccccc3)c(F)c2)cc1C (stereo unspecified),·,·,·,·,-0.7%,·
O=C(CN1CCc2ccccc2C1)NCc1ccco1,-1.5%,-11.8%,-7.1%,?,-18.3%,4.3
C=CCn1c(-c2cccn(Cc3ccccc3)c2=O)n[nH]c1=S,-7.8%,?,2.4%,5.2%,?,·
COCCCn1c(-c2ccc(Cl)cc2)n[nH]c1=S,48.4%,?,?,8.8%,0.2%,·
O=C(CSc1nnnn1-c1ccccc1)CC(=O)Nc1ccc(Cl)cc1,-5.4%,-15.4%,1.2%,2.51µM*,?,9.6
c1ccc(-c2nc(-c3cccc4ccccc34)c(Nc3ccc4ccccc4c3)o2)cc1,·,·,·,·,0.0%,·
C=C1C2=CC(=O)OC(c3ccoc3)[C@]2(C)CCC1[C@]1(C)C=CC(=O)C(C)(C)C1CC(=O)OC (stereo partly specified),·,·,·,·,-11.6%,·
Cc1c(N)nc([C@@H](CC(N)=O)NC[C@H](N)C(N)=O)nc1C(=O)N[C@H](C(=O)N[C@@H](C)[C@@H](O)[C@@H](C)C(=O)N[C@H](C(=O)NCCc1nc(-c2nc(C(=O)NCCCN[C@H](C)c3ccccc3)cs2)cs1)[C@H](C)O)[C@@H](O[C@H]1O[C@@H](CO)[C@H](O)[C@@H](O)[C@H]1O[C@H]1O[C@@H](CO)[C@@H](O)[C@H](OC(N)=O)[C@H]1O)c1cnc[nH]1,·,-0.8%,·,·,·,·
Cc1ccc(-n2c(-c3cc(-c4ccco4)[nH]n3)n[nH]c2=S)c(Br)c1,93.5%,?,?,12.8%,-8.5%,·
O=C(Nc1ccccc1N1CCN(c2ccc(F)cc2)CC1)c1ccccc1,0.0%,0.1%,0.0%,?,-17.6%,-27.0
COc1ccccc1NS(=O)(=O)c1cccc2cccnc12,?,-0.3%,5.1%,0.1%,-18.9%,·
CC1CC(C)CN(CCCNC(=O)c2ccc3c(c2)ncn3C2CCCC2)C1 (stereo unspecified),3.7%,1.9%,8.1%,?,7.8%,-38.5
O=C(NCCCO)C(=O)NCC(c1ccc2c(c1)OCO2)N1CCN(c2ccc(F)cc2)CC1 (stereo unspecified),-15.2%,-0.6%,-2.5%,2.24µM*,10.5%,-21.3
O=C(N/N=C/CCc1ccccc1)c1ccc(CN2c3cccc4cccc(c34)S2(=O)=O)cc1,45.7%,-11.9%,5.2%,8.91µM*,4.1%,25.0
CCOC(=O)c1cc(-c2ccccc2)sc1NC(=O)CN1C(=O)NC(CC)(c2ccc(F)cc2)C1=O (stereo unspecified),21.0%,0.0%,0.0%,11.2µM*,-5.8%,-23.8
CCNC(=S)NNC(=O)c1ccccn1,-38.5%,0.5%,-4.1%,7.3%,?,·
COc1ccc(-c2nc(CSCC(=O)N3CCN(c4ccc(F)cc4)CC3)c(C)o2)cc1,·,0.1%,·,·,·,·
CCN(CC)c1nc2c3c(nc4c(c3c1C#N)CC(=O)N4c1ccc(Cl)cc1)NC(C)=N2,2.7%,4.7%,-6.3%,14.1µM*,-4.9%,28.8
NC(=O)C1CC2(NC(=O)NC2=O)c2cc(F)ccc2O1 (stereo unspecified),·,1.4%,·,·,·,·
CC(C)Sc1nnc([C@@H](N)Cc2ccccc2)o1,20.6%,-2.3%,6.5%,?,13.7%,-2.5
Cc1nn(C)c(C)c1CCC(=O)N1CCCC(N2CCN(c3ccc(F)cc3)CC2)C1 (stereo unspecified),-6.1%,-7.5%,6.0%,?,0.5%,-8.8
O=C(NNc1ccc(Cl)cc1)c1c(F)cccc1Cl,-20.7%,-13.9%,2.9%,-47.9%,-6.9%,·
Cc1nc2[nH]c(=S)[nH]c(=O)c2nc1C,9.8%,-11.7%,·,·,·,·
SMILES,AMA1 RON2 block,Tb PYK inh,LmPK inh,NS1 function inh,Giardia FBPA inh,NS1 inh valid
O=[N+]([O-])c1ccccc1S(=O)(=O)Oc1ccccc1/C=N/n1cnnc1,-5.9%,2.9%,-0.7%,20µM*,?,-30.1
O=C(/C=C/c1ccc(Cl)c([N+](=O)[O-])c1)Nc1ccc(N2CCCC2)cc1,?,-12.0%,-0.1%,?,-1.7%,18.1
COc1ccc(CCNC(=O)c2sc3nc4n(c(=O)c3c2C)CCCC4)cc1OC,·,-4.4%,·,·,·,·
CC(=O)N/C(=C\c1cccc([N+](=O)[O-])c1)C(=O)NC1CCCCC1,13.5%,5.1%,-3.8%,11.2µM*,15.0%,5.4
O=C(O)c1ccccc1-c1ccccc1C(=O)Nc1ccccc1-c1ccccc1,9.7%,3.0%,1.6%,10µM*,3.3%,36.0
CCOC(=O)C1CCN(C(=O)c2ccc(-n3ccc4ccccc43)s2)CC1,·,-4.2%,·,·,·,·
NS(=O)(=O)c1ccc(N=Nc2c(O)ccc3ccccc23)cc1,?,-5.9%,-1.8%,8.6%,-18.1%,·
N#CC1=C(S)N=C(N)C(c2nc(-c3ccccc3)cs2)C12CCCCC2 (stereo unspecified),56.4%,3.0%,0.2%,11.2µM*,25.8%,18.3
COc1ccc(N(CC(=O)NCCC(C)C)C(=O)c2snc(C(=O)NC3CCCCC3)c2N)c(OC)c1,-5.3%,-4.2%,2.3%,12.6µM*,-18.4%,4.7
O=C(/C=C/c1ccc(Cl)c([N+](=O)[O-])c1)Nc1cccc(NC(=O)c2ccco2)c1,-9.2%,-2.7%,1.9%,17.8µM*,-4.7%,8.1
O=C(CCC(=O)N(CC(=O)NC1CCCCC1)Cc1cccs1)Nc1nccs1,0.9%,-8.4%,1.8%,6.31µM*,2.0%,7.5
Cc1ccccc1-n1c(=O)cc(NCc2ccc3c(c2)OCO3)[nH]c1=O,-5.4%,2.5%,7.1%,?,-2.1%,10.0
Cc1ccc(S(=O)(=O)N2CCCCC2)cc1C(=O)N(C)CC(=O)Nc1ccc(Cl)c(C(F)(F)F)c1,-11.0%,1.3%,-1.0%,10µM*,7.6%,-14.1
O=c1[nH]c(=S)n(-c2ccc(Br)cc2)c(O)c1C=Nc1ccc(N2CCOCC2)cc1,33.7%,-29.5%,-0.8%,7.94µM*,-17.6%,5.9
COc1cccc(/C=C2\C(=O)N(c3cccc(C)c3)C(=O)c3ccccc32)c1,26.1%,-14.1%,0.4%,?,-13.9%,?
O=C(Nc1nnc(S(=O)(=O)N2CCN(c3ccc(F)cc3)CC2)s1)c1ccccc1,0.3%,0.9%,6.0%,2.24µM*,-13.1%,-20.8
Cc1cc(NC(=O)CSc2nc3cc4c(cc3c(=O)n2CCc2ccccc2)OCO4)no1,-2.0%,-7.0%,2.0%,12.6µM*,2.2%,-0.1
CN(C)c1ccc(/C=N/NC(=O)c2ccn(C)n2)cc1,-10.7%,-7.4%,-29.3%,-37.2%,-3.6%,·
COc1cc(NC(=O)N[C@@H](Cc2ccccc2)C(=O)O)cc(OC)c1,10.2%,14.2%,7.4%,?,0.3%,18.4
